Laboratory results reported in PubChem BioAssay AID862 (The Scripps Research Institute Molecular Screening Center, 2007).
Among all 190,000 compounds or so, about 1,700 (0.89%) were called active. The sample as a whole holds a higher share of actives than the screen did. Values without a mark were called inactive.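 The calls were made as follows: active = inhibition above the mean inhibition across all screened compounds plus 3 SD (cut at about 44% in these data); inactive = the rest.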

Test: IL-6 driven STAT3 reporter inhibitors, primary screen, U3A cells, luciferase, luminescence, MLSCN library (AID 862);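 also: 0% = DMSO only wells and 100% = 100 µM nifuroxazide control wells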
Conditions: IL-6 STAT3-luciferase reporter, at 5.5 µM, hits give high values, host cell line lacks STAT1

| Structure (SMILES) | inhibition |
| --- | --- |
| Cc1csc(SCC(=O)Nc2sccc2C#N)n1 | 44.3% (active) |
| CCOC(=O)CN/C=C(\C#N)c1ccc(F)cc1 | -0.6% |
| COc1ccc(/C=C/C(=O)OCC(=O)NCc2cccs2)cc1OC | -9.7% |
| O=c1c2ccccc2nc2n1C1(CCCCC1)Cc1ccccc1-2 | -3.8% |
| COc1cc(N=Cc2c(O)[nH]c3ccccc23)cc(OC)c1OC | 56% (active) |
| CN(C)S(=O)(=O)c1ccc(NC(=O)COC(=O)c2n[nH]c3ccccc23)cc1 | 49.3% (active) |
| O=[N+]([O-])c1ccc2oc(-c3cccc(O)c3)nc2c1 | 1.8% |
| COc1ccc(-c2cn3cccnc3n2)cc1 | 10.6% |
| CCCOc1ccc(C(=O)NCCc2ccccc2)cc1 | 50.3% (active) |
| COc1cc(NS(=O)(=O)c2ccc(NC(C)=O)cc2)cc(OC)c1 | 38% |
| Fc1ccc(CNCc2ccc(Br)cc2)cc1 | 19.2% |
| O=C(Nc1ccccc1)c1ccc2c(c1)OCO2 | 18.6% |
| OCCC1CN(Cc2ccc(Oc3ncccn3)cc2)CCN1CCc1ccccc1 (configuration not stated) | 4.1% |
| CCN1CCCC1CNc1ncnc2c1[nH]c1ccc(F)cc12 (configuration not stated) | -30.1% |
| Nc1c(C(=O)O)cnn1-c1ccccc1 | -7.4% |
| COCCC(=O)Nc1ccc2c(c1)CN(C(=O)CCOC)CC2 | -5.3% |
| O=C(N/N=C/C=C/c1ccco1)c1cccs1 | -6.8% |
| Cc1ccc(S(=O)(=O)NCc2csc(C)n2)c(C)c1 | -8.4% |
| CCc1cc(-c2n[nH]c(=S)n2CC(C)C)cs1 | 5% |
| O=C(O)CCc1nc2cc(Cl)ccc2n(Cc2ccccc2)c1=O | 2.8% |
| O=C(NCCOc1ccccc1)c1ccccc1 | 20.1% |
| Cc1c(C(=O)Nc2ccccc2)sc2nc3n(c(=O)c12)CCCCC3 | 10.4% |
| C=CCn1c(C)cc(C2=NNC(=NCC)SC2)c1C | 108% (active) |
| COc1ccc(OC)c(N=Cc2c(O)[nH]c3ccccc23)c1 | 22.7% |

| Structure (SMILES) | inhibition |
| --- | --- |
| Cc1cc(C)c2nc(NC(=O)c3ccc4c(c3)OCO4)sc2c1 | 6.8% |
| CCC(=O)Nc1ccc2c(c1)nc(CCN1CCN(C)CC1)n2C | 9.8% |
| CC(C)(C)C1CCC(OC(=O)CCC(=O)Nc2ccccc2)CC1 (configuration not stated) | 5.2% |
| COc1ccccc1C(=O)Nc1ccc(OCc2nnc3c4ccccc4c(C)nn23)cc1 | 21.6% |
| Cn1nnnc1SCC(=O)Nc1nc2ccccc2s1 | -2.9% |
| CC(C)Cn1c(N)c(C(=O)NCc2cccs2)c2nc3ccccc3nc21 | -8.7% |
| COc1ccc(C(=O)CSc2nnc(-c3ccco3)o2)cc1 | 2.9% |
| Cn1c(N)c(C(=O)COC(=O)/C=C/c2ccc(OC(F)F)cc2)c(=O)n(C)c1=O | 26.3% |
| Cc1ccc2nc(-c3ccc(NC(=O)CN(C)S(=O)(=O)c4ccccc4)cc3)sc2c1 | 49.8% (active) |
| COc1ccc2nc(Nc3nc4cc5c(cc4s3)OCCO5)sc2c1 | 10.2% |
| CCc1ccc(-n2c(SCc3cc(=O)n4cc(Br)ccc4n3)nc3[nH]ncc3c2=O)cc1 | 9.7% |
| O=c1cc(O)c(-c2cccc(C(F)(F)F)c2)c(Cl)[nH]1 | 5.9% |
| Clc1cccc(-c2nc(NCC3CCCO3)c3ccccc3n2)c1 (configuration not stated) | 15.5% |
| O=C(Nc1ccc(NC(=O)c2cccs2)cn1)c1ccco1 | 48.3% (active) |
| c1ccc(-c2noc(-c3cccs3)n2)nc1 | 43.8% (active) |
| CC(=O)c1c(C)[nH]c(C(=O)Nc2cc(S(=O)(=O)N(C)C)ccc2C)c1C | 13.2% |
| Cc1ccccc1-n1nc(SCC(=O)O)sc1=S | 3.4% |
| CCOc1c(Cl)cc(/C=N/O)cc1OC | 1.3% |
| Cc1ccc(Nc2nnc(SCc3ccccc3)s2)cc1 | -15.7% |
| Cc1nc(-c2ccc(NC(=O)c3cccs3)cc2)cs1 | 78.1% (active) |
| CCSc1nnc(NC(=O)c2ccc(C)cc2)s1 | 60.6% (active) |
| c1ccc(-c2[nH]ncc2-c2nc3ccccc3[nH]2)cc1 | 15.2% |
| CN(C)C(CNC(=O)c1cccc(C#N)c1)c1ccco1 (configuration not stated) | 5.3% |
| COc1cccc(C(=O)Nc2ccc(NC(=O)c3ccco3)cn2)c1 | 12.2% |

| Structure (SMILES) | inhibition |
| --- | --- |
| O=C(N/N=C/c1ccc([N+](=O)[O-])o1)c1cn(-c2ccccc2)nc1-c1ccc(F)cc1 | 25% |
| O=C(O)CSCC(=O)Nc1ccc(C(F)(F)F)cc1 | 6.5% |
| CCCCCCn1c(CN2CCCCC2)nc2c1c(=O)n(C)c(=O)n2C | -8.1% |
| Nc1ncc(-c2cc3ccccc3oc2=O)s1 | 14.8% |
| CN(c1ccccc1)c1nc(N)c([N+](=O)[O-])c(NCc2ccco2)n1 | -0.4% |
| Cc1cccc(CSc2nnc(Cn3c(=O)sc4ccccc43)n2C)c1 | 5% |
| CC(C)Cn1c(N)c(C(=O)COC(=O)CN2C(=O)C3CC=CCC3C2=O)c(=O)n(C)c1=O (configuration not stated) | 30.1% |
| CCC(=O)OCCNc1nc(-c2ccccc2)nc2ccccc12 | 1.5% |
| CN(c1ccc(OCC(=O)OCC(=O)Nc2cccc([N+](=O)[O-])c2)cc1)S(=O)(=O)c1ccc(F)cc1 | 5.5% |
| COc1ccc(OCc2cccc(C(=O)N3CCCC3)c2)cc1 | 29% |
| COc1ccc2oc(C)c(NC(C)=O)c2c1 | 4.1% |
| S=C(NN=C1CCN(Cc2ccccc2)CC1)NC1CCCCC1 | -0.1% |
| Cc1cccc(-n2c(Cc3cc(=O)[nH]c(=O)[nH]3)nnc2SCC(=O)Nc2cccc(C(F)(F)F)c2)c1 | 2% |
| Nc1nnc(SCn2nnc3ccccc3c2=O)s1 | 9.1% |
| O=C(NC(Nc1nc2ccc([N+](=O)[O-])cc2s1)(C(F)(F)F)C(F)(F)F)c1ccccc1 | 92.4% (active) |
| Cc1ccc(NC(=O)Nc2ccccc2)c(Br)c1 | 16.3% |
| CC(=O)c1sc(NC(=O)c2ccc(C)cc2)nc1C | 33.2% |
| Cc1cc(=O)oc(C)c1C(=O)N1CCCCC1 | 6.3% |
| O=C(Oc1ccc(-c2nc(-c3ccccn3)no2)cc1)c1ccccc1 | 76.7% (active) |
| O=C(COC(=O)c1ccc(O)cc1)Nc1nccs1 | -5.6% |
| c1ccc(Cc2cc[n+](Cc3ccccc3)cc2)cc1 | 10.2% |
| COc1cc(OC)cc(C(=O)Nc2ccc(S(=O)(=O)Nc3cc(C)on3)cc2)c1 | 20.2% |
| Cc1cc(C)c2c(n1)sc1c(=O)n(-c3ccccc3)c(=O)[nH]c12 | 1.2% |
| Cc1ccc(-c2csc(NC(=O)c3cnccn3)n2)cc1C | 15.5% |

| Structure (SMILES) | inhibition |
| --- | --- |
| O=C(Nc1ccc(CSc2ccccc2)cc1)c1ccc(CN2CCOCC2)cc1 | 72.7% (active) |
| O=C(Nc1nc2ccc([N+](=O)[O-])cc2s1)c1ccc(S(=O)(=O)N2CCCc3ccccc32)cc1 | 21.1% |
| Cc1cccc(OCCNC(=S)NC(=O)c2cccnc2)c1 | -5% |
| O=c1c2ccccc2nc2n1C(CSCc1ccccc1)CS2 (configuration not stated) | 18.7% |
| Cc1cccc(NC(=S)NC23CN4CN(CN(C4)C2)C3)c1 | 4.5% |
| CN(Cc1cccnc1)C(=O)c1cc(COc2ccc3ncccc3c2)on1 | 79.1% (active) |
| O=C(CSc1nc2ccccc2c(=O)n1CCCO)N1CCc2ccccc21 | 12.6% |
| C(=N\Nc1ccc2ccccc2n1)/c1ccc2c(c1)OCO2 | 91.2% (active) |
| O=C(NCc1cccnc1)c1nc(-c2cccs2)no1 | 1.9% |
| COc1ccccc1NC(=O)c1c(Br)cnn1C | 25.4% |
| Cc1nc2cc(NC(=O)NC3CC3)ccc2n1C | 7.5% |
| Cc1cccc(C(=O)OC(C)CN2CCN(C)CC2)c1 (configuration not stated) | 6.7% |
| Cc1cc[n+](-c2[nH]c(=O)sc2/C=N/NC(=O)c2ccccc2[O-])cc1C | 6.7% |
| Cc1cccc(C)c1Nc1nnc(SCC(=O)Nc2sccc2C#N)s1 | 6.5% |
| Cc1ccc(S(=O)(=O)N2CCN(CC(=O)N/N=C/c3cc([N+](=O)[O-])ccc3Cl)CC2)cc1 | -9.8% |
| COc1ccc(C2=NOC3(CC(=O)N(c4ccc(C)cc4)C3=O)C2)cc1 (configuration not stated) | 0% |
| COc1ccc(N2C(=O)C(O)C2c2ccc(C)cc2)cc1 (configuration not stated) | -18.4% |
| COc1ccc(-c2nn(C)c(=O)c3ccccc23)cc1NC(=O)COc1ccccc1 | 38.1% |
| Cc1noc(NS(=O)(=O)c2ccc(N/C=C/C(=O)c3ccccc3)cc2)c1C | -6.5% |
| CCCCn1c(N)c(N(CC)C(=O)/C=C/c2ccco2)c(=O)[nH]c1=O | -5.6% |
| COC(=O)CC1=NN(c2ccccc2)C(=O)C1 | 3.8% |
| CCCOC(=O)c1[nH]c2c(c1C)C(=O)CC(c1cc(OC)c(OC)c(OC)c1)C2 (configuration not stated) | 47.1% (active) |
| COc1ccc(C(=O)/C=C/Nc2ccccn2)cc1 | 97.2% (active) |
| Cc1cc(CNC(=O)c2cccc([N+](=O)[O-])c2)c2ccccc2n1 | 12.3% |

| Structure (SMILES) | inhibition |
| --- | --- |
| CC1=CC=CN2C1=NC(=O)CC2(C)C(=O)N(CC(=O)NC1CCCC1)c1ccccc1C (configuration not stated) | 4.4% |
| Cc1ccccc1CSCCNC(=O)c1ccc(Cl)c(S(=O)(=O)N2CCOCC2)c1 | 4.2% |
| Cc1cc(N/C=C\C(=O)c2ccc(Cl)c(Cl)c2)no1 | -7.8% |
| CCc1cc2c(N3CCN(c4nnc(CC)s4)CC3)ncnc2s1 | 57.3% (active) |
| O=C(Nc1ccc2c(c1)OCCO2)c1ccc(Cl)c(S(=O)(=O)N2CCCCC2)c1 | 25.5% |
| Nc1ccc(Nc2ccccc2)cc1 | 18.1% |
| O=C(Nc1ccn(Cc2ccccc2)n1)c1cccc(F)c1 | 12.5% |
| Cc1ccccc1NC(=O)CN1C(=O)N/C(=C\c2cccn2-c2cccc(C(=O)O)c2)C1=O | 6% |
| O=C(c1ccccc1)c1ccc(OCC(O)CN2CCCC2)cc1 (configuration not stated) | -2.9% |
| CCN(CCn1cccn1)Cc1nc(-c2ccc(C(=O)OC)cc2)no1 | 7.7% |
| O=c1oc2ccccc2cc1-c1cn(-c2ccccc2)c(=S)[nH]1 | 108% (active) |
| c1csc(-c2nc(-c3ccncc3)no2)c1 | 16.8% |
| COC(=O)c1c(NC(=O)CCCC(=O)O)sc2c1CCCCC2 | 22.2% |
| Cc1ccc(-c2cc(C(=O)N/N=C/C=C/c3ccco3)c3ccccc3n2)cc1C | 46.8% (active) |
| Fc1ccc2[nH]c3c(N4CCN(Cc5ccc6c(c5)OCO6)CC4)ncnc3c2c1 | 65.5% (active) |
| O=C1CCCc2c1nc(-c1cccc(Cl)c1)n2O | -13.1% |
| CSCCNCc1cn(-c2ccc(F)cc2F)nc1-c1ccccc1C | 0.4% |
| CCC(C)CN1CCC(CO)(Cc2ccccc2Cl)CC1 (configuration not stated) | 3.5% |
| O=C(Nc1ccn(Cc2ccccc2)n1)c1n[nH]c([N+](=O)[O-])c1Cl | 53.5% (active) |
| COc1ccc(/C(=N\O)c2nccc3cc(OC)c(OC)cc23)cc1OC | -1.8% |
| CCCCCCCCn1c2c(c(=N)c3c1CCC3)CCCC2 | 76.2% (active) |
